From PubChem BioAssay AID1852 (Sanford-Burnham Center for Chemical Genomics, 2009)
Out of some 2,500 compounds screened, about 1,100 (44%) were called active. The set was probably picked from earlier hits. Some of the results follow. Unmarked numbers belong to inactive results.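 How the source made its calls: active means inhibition above 50% at 4 µM in the single-point screen; inactive means inhibition of 50% or less.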

Test: blockers of TNF-a NF-kB luciferase induction – cell-based, HEK293T NF-kB-Luc, luminescence, selectivity assay for NOD1/NOD2 signaling inhibitor project, primary screen (AID 1852)
Conditions: TNF-a induced, 14 h, at 4 µM, stronger effect = higher value

| Compound | inhibition |
| --- | --- |
| Cc1ccc(N=Nc2ccc(O)c3ncccc23)cc1 | 96.9% (active) |
| O=S(=O)(Nc1cccc(-c2cn3cccnc3n2)c1)c1ccc(-c2ccccc2)cc1 | 20.8% |
| Cc1cc(/C=C2\SC(=S)N(C)C2=O)c(C)n1-c1cccc(O)c1 | -111% |
| CCC(C)Cn1c(C)nc2ccccc21 (stereo not drawn) | 28% |
| CN(C)S(=O)(=O)c1ccc(-c2csc(N/N=C/c3ccco3)n2)cc1 | 99.8% (active) |
| O=C(NCc1ccccc1)c1ccc(C2SCC(=O)N2Cc2ccccc2)cc1 (stereo not drawn) | 33.1% |
| O=c1c2c(nc3c(-c4ccc(Cl)cc4)c[nH]n13)CCC2 | 102% (active) |
| Cc1ccc(C(=O)N2CCN(c3ccc(NC(=O)c4ccc5c(c4)OCCO5)cc3)CC2)cc1 | 84.2% (active) |
| O=[N+]([O-])c1cccc(NC(=S)Nc2nc(-c3ccc(Cl)cc3Cl)cs2)c1 | 64.3% (active) |
| Fc1ccc(C2CCCN2Cc2nc(Cc3ccccc3F)no2)cc1 (stereo not drawn) | -0.4% |
| CCCn1c(C)cc(C(=O)COc2ccc(C)nc2[N+](=O)[O-])c1C | -16.5% |
| Cc1ccc2c(C(=O)CCl)c(C)[nH]c2c1 | 83.2% (active) |
| COCC1CCN(C(=O)c2cc(COc3cccc4cnccc34)on2)CC1 | 52.7% (active) |
| O=C(CCl)Nc1cc(-c2ccccc2)nn1-c1ccccc1 | -25.8% |
| O=c1oc2ccccc2c(Nc2cc3ccccc3cc2O)c1[N+](=O)[O-] | -0.3% |
| CCc1cccc(CC)c1NC(=O)CN1CCc2cc(OC)c(OC)cc2C1 | 23.9% |
| COc1cc(/C=C2\SC(=S)N(CCC(=O)Nc3ccccc3)C2=O)cc(OC)c1OC | 6.8% |
| Fc1ccc(NC(=S)Nc2nccs2)cc1 | 73.6% (active) |
| COc1cc2ncnc(NCc3ccc(C)cc3)c2cc1OC | 0.3% |
| Cc1[nH]n(-c2cccc(Cl)c2)c(=O)c1-c1ccc(Cl)cc1 | 51.9% (active) |
| CCOc1ccc(NS(=O)(=O)c2ccc3[nH]c(=O)[nH]c3c2)cc1 | 88.5% (active) |
| COc1ccc(/C=C/c2cc(-c3ccc(C)cc3)o[n+]2C)cc1 | 30.9% |
| COc1cccc(-n2c(CN3CCN(c4ccccc4)CC3)nc3ccc([N+](=O)[O-])cc3c2=O)c1 | -0.2% |
| O=C(Nc1ccc2oc(-c3cccnc3)nc2c1)c1ccc([N+](=O)[O-])o1 | 43.1% |

| Compound | inhibition |
| --- | --- |
| O=C(N/N=C/c1ccccn1)c1cc(-c2ccccc2)nc2ccccc12 | 99.1% (active) |
| CC(C)n1c(CN(C)Cc2ccccc2)nc2c1c(=O)n(C)c(=O)n2C | 38.7% |
| CCCC(=O)NC(c1cccs1)c1cc([N+](=O)[O-])c2cccnc2c1O (stereo not drawn) | 71.3% (active) |
| Cc1ccccc1CN1CCc2c(OCC(=O)N3CCCc4ccccc43)cccc2C1=O | 48.2% |
| N#CC(C#N)=C(Nc1ccc(F)cc1)SCc1cccc(F)c1 | 81.7% (active) |
| CCCCn1c(SCC(=O)Nc2nnc(C(C)C)s2)nc2c1c(=O)n(C)c(=O)n2C | 54.3% (active) |
| CCCCCCCCn1c2c(c(=N)c3c1CCC3)CCCC2 | 79.5% (active) |
| CCCCN(CC)S(=O)(=O)c1ccc(C(=O)Nc2nnc(-c3cccs3)o2)cc1 | 59.1% (active) |
| CCn1c(=O)c2c(cnn2C)c2ccccc21 | 81.7% (active) |
| COc1cc(NC(=O)c2cc3ccccc3cc2O)c(OC)cc1Cl | 47.5% |
| Fc1ccc2[nH]c3c(N4CCc5ccccc5C4)ncnc3c2c1 | 45.8% |
| Oc1c(CN2CCc3ccccc3C2)cc(Cl)c2cccnc12 | 101% (active) |
| Cn1c(=O)c2c(nc(Oc3ccc4ccccc4c3)n2C)n(C)c1=O | 40.5% |
| COc1cccc(N2CCN(c3ncnc4c3cnn4-c3ccc(C)cc3C)CC2)c1 | 102% (active) |
| C/C(=N\NC(=O)c1ccccc1Cl)c1ccccn1 | 97.3% (active) |
| Cc1cccc(C)c1OCC(=O)OC/C(O)=C(\C#N)c1nc2ccccc2[nH]1 | 101% (active) |
| COc1ccc2ncn(-c3ccccc3)c2c1 | 53.8% (active) |
| O=c1nc(/C=C/c2ccccc2C(F)(F)F)cc(C(F)(F)F)[nH]1 | -14.4% |
| N#C/C(=C(/O)COC(=O)COc1ccc(Cl)cc1)c1nc2ccccc2[nH]1 | 108% (active) |
| O=C(CN(Cc1ccc(Cl)cc1)C(=O)CNS(=O)(=O)c1ccc(F)cc1)NCC1CCCO1 (stereo not drawn) | 38.4% |
| Cc1ccc(NC(=O)C2CCN(S(=O)(=O)c3ccc4c(c3)NC(=O)C(C)S4)CC2)cc1Cl (stereo not drawn) | 39.1% |
| O=C(Nc1nnc(SCc2ccc(F)cc2)s1)c1ccccn1 | 109% (active) |
| O=C(CSc1nc2nc(-c3cccs3)cc(C(F)(F)F)c2c(=O)[nH]1)Nc1c(F)c(F)c(F)c(F)c1F | 92.5% (active) |
| O=C1Nc2cc(C(=O)N3CCN(c4ccccn4)CC3)ccc2S/C1=C\c1ccccc1 | 3% |

| Compound | inhibition |
| --- | --- |
| Cc1ccc(C)c(N2CCN(C(=O)CCCCCn3c(=S)[nH]c4ccc(N5CCOCC5)cc4c3=O)CC2)c1 | 96.5% (active) |
| Cc1cc(C(=O)CSc2nc3ccccc3c(=O)n2C)c(C)n1Cc1ccc2c(c1)OCO2 | 69.5% (active) |
| COc1ccc(/C=C/C(O)=C2/C(=O)N(C)C3(C)CC2c2ccccc2O3)cc1 (stereo not drawn) | -8.9% |
| CCOC(=O)N1CCN(C(=O)c2ccc(Cn3c(=S)[nH]c4cc5c(cc4c3=O)OCO5)cc2)CC1 | 55.2% (active) |
| O=C(Cc1ccc(Br)cc1)Nc1ncc([N+](=O)[O-])s1 | 23.8% |
| O=Cc1[nH]c2ccccc2c1N(C(=O)CCl)c1ccccc1 | 31.9% |
| Cc1ccnc(NC(=O)Cc2ccc(-c3ccccc3)cc2)c1 | 48.8% |
| COc1ccc(-n2c(C)c(C(C)=O)c3cc(OC(C)=O)ccc32)cc1 | 94.8% (active) |
| Cc1ccc2c(c1)N(C)/C(=C/c1cccc[n+]1C)S2 | 24.9% |
| CN1C(=O)/C(=C/c2cc(N=Nc3ccccc3)ccc2O)SC1=S | 98.2% (active) |
| CCOC(=O)c1sc(N2C(=O)C(O)=C(C(=O)c3ccco3)C2c2ccco2)nc1C (stereo not drawn) | 76.1% (active) |
| O=C(Cn1ncc(Cl)c(Cl)c1=O)N1CCc2ccccc21 | 73% (active) |
| CSc1ccccc1OCc1cc(C(=O)N2CCC(c3ccncc3)CC2)no1 | 29.9% |
| CCc1ccc(CN(C)C(=O)c2cc(COc3cccc4cnccc34)on2)cc1 | 80% (active) |
| O=C(COc1ccc(Cl)cc1Cl)Nc1ccc(C(=O)Nc2ccccc2C(=O)O)cc1 | 53.4% (active) |
| COc1ccccc1N1CCN(c2ncnc3sc(C)c(-c4ccccc4)c23)CC1 | 26.9% |
| COc1ccccc1NC(=O)CSc1nnc(Cc2cccn2C)n1-c1ccc(F)cc1 | -5.9% |
| CCN1CCN(Cc2ccc(NC(=O)c3ccc(C)c(/C=C/c4cnc(Nc5cc(N6CCNCC6)nc(C)n5)cn4)c3)cc2C(F)(F)F)CC1 | -16% |
| CN(CC1CCCO1)S(=O)(=O)c1ccc(C(=O)Nc2nc3cc4c(cc3s2)OCO4)cc1 (stereo not drawn) | 69.7% (active) |
| Cc1ccc(OC(F)F)c(NC(=O)Nc2cccc(C(F)(F)F)c2)c1 | 8.9% |
| C#CC(C)(C)NC(=O)CSc1nc2c(c(=O)n(C)c(=O)n2C)n1CCCC | 24.1% |
| CCCCOC(=O)c1[nH]c2c(c1C)C(=O)CC(c1cc(OC)c(OC)c(OC)c1)C2 (stereo not drawn) | 47.1% |
| COc1ccc(OC)c(/C=C/c2ccc3cccc(O)c3n2)c1 | 105% (active) |
| COc1ccccc1Nc1nc(NCC2CCCO2)c2ccccc2n1 (stereo not drawn) | 39.1% |

| Compound | inhibition |
| --- | --- |
| CC(Oc1ccc(Br)cc1)C(=O)Nc1nc(-c2ccccn2)cs1 (stereo not drawn) | 90.7% (active) |
| Cc1ccnc(OC(C(=O)O)C(OCc2ccccc2)(c2ccc(F)cc2)c2ccc(F)cc2)n1 (stereo not drawn) | -7.9% |
| CCOC(=O)c1sc(NC(=O)CSc2n[nH]c(-c3ccncc3)n2)c(C#N)c1C | 26.6% |
| O=C1CCSc2ccc(Cl)cc2N1Cc1cccc(Cl)c1 | 17.4% |
| COc1ccccc1-c1nnc(Sc2nc([N+](=O)[O-])nn2C)o1 | 54.9% (active) |
| O=C1CSc2ccc(C(=O)Nc3cccc(S(=O)(=O)Nc4ccc(Br)cc4)c3)cc2N1 | 63.4% (active) |
| COC(=O)c1sc(NC(=O)c2cc(-c3ccccc3)nc3ccccc23)c(C#N)c1C | 75.2% (active) |
| O=C(Sc1cccc2cccnc12)c1ccccc1Br | 105% (active) |
| COc1cc(/C=N/NC(=O)c2ccc(COc3cc(C)ccc3C(C)C)cc2)cc(OC)c1O | 40.7% |
| Cc1cc(NC(=S)NC(=O)/C=C/c2ccc(S(=O)(=O)N3CCOCC3)cc2)ccc1Br | -18.3% |
| C=CCSc1nc2ccccc2n1C(=O)/C=C/c1ccc(OC)c(OC)c1 | 89.7% (active) |
| O=C(CCCN1C(=O)/C(=C/c2ccccc2Cl)SC1=S)NNC(=O)c1ccccc1 | -19.2% |
| Cc1cc(C)cc(NC(=O)/C=C/c2ccc([N+](=O)[O-])s2)c1 | -10.2% |
| COc1ccc(-c2cnc(N)nc2-c2ccc(OC)cc2O)cc1 | 70.5% (active) |
| COc1ccc(C(=O)Nc2sc3c(c2C(=O)NCc2ccco2)CCCC3)cc1OC | -42.2% |
| CCC(C)(C)c1ccc(OCCCC[n+]2cccc(C)c2)c(C(C)(C)CC)c1 | 41.5% |
| CCN(CC)C(=O)C1CCCN(C(=O)c2cc(COc3ccc4ncccc4c3)on2)C1 (stereo not drawn) | 36% |
| O=C(NC(NC(=S)Nc1ccccc1Cl)C(Cl)(Cl)Cl)c1cccc(Cl)c1 (stereo not drawn) | -7% |
| CCC(=O)Nc1nc2ccccc2n1Cc1ccccc1Cl | 75.1% (active) |
| Cc1c(CCC(=O)O)c(=O)oc2cc3oc4c(c3cc12)CCCC4 | 48.7% |
| CCCc1nnc(NC(=O)c2nc(S(=O)(=O)Cc3cccc(C)c3)ncc2Cl)s1 | 61.3% (active) |
